Test [1] has as its system Wnt5a (protein binding on small-molecule microarray). As to the kind of experiment: small molecules binding Wnt5a protein – biophysical, small-molecule microarray, 635/667 nm fluorescence, primary screen (AID 1142).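 Also: fluorescence read at 667 nm with signal to noise per printed feature.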 To be noted: 635 nm fluorescence, higher = more signal.
Test [2] can be described thus: ATP-based viability of Huh7 replicon cells – cell-based, CellTiter-Glo luminescence, basal, 48 h, cytotoxicity control for HCV replication inhibitor project, primary screen (AID 1143).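 Also: Huh7 hepatoma cells carrying a hepatitis C replication reporter with no stimulus; test concentration not given here.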 To be noted: higher = more signal, called active from +8 up or from −8 down. (In general: In antiviral work, replicon cells carry a viral genome segment that copies itself.)
Test [3] is described as follows: Pseudomonas biofilm growth suppression – PAO1 strain, BacTiter-Glo luminescence, LB-PBS, primary screen (AID 1144). To be noted: P. aeruginosa PAO1 biofilm, 12 h, higher = more signal.
Test [4] can be described thus: basal CRE-LacZ reporter activity in PC12 – cell-based, unstimulated, primary screen (AID 1145). To be noted: no forskolin, luminescence, 4.5 h, higher = more signal, called active from +8 up or from −8 down.
The nature of test [5]: forskolin-driven CRE-LacZ activity in PC12 – cell-based, CRE-LacZ reporter, forskolin-stimulated, primary screen (AID 1146).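 Also: PC12 cells with 6xCRE LacZ reporter stimulated by forskolin 10 µM; beta-galactosidase reporter signal reflecting CREB driven transcription.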 To be noted: luminescence, 4.5 h, higher = more signal, called active from +8 up or from −8 down.
In test [6] the target is Streptavidin (Streptomyces avidinii) (UniProt P22629). Briefly: compounds binding control protein streptavidin – biophysical, small-molecule microarray, 635/667 nm fluorescence, artefact control for SMM compound annotation, primary screen (AID 1147).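 Also: signal reflects streptavidin binding to arrayed compounds as a control protein.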 To be noted: higher = more signal.
Sequence of Streptavidin (Streptomyces avidinii) (P22629 whole entry, looked up): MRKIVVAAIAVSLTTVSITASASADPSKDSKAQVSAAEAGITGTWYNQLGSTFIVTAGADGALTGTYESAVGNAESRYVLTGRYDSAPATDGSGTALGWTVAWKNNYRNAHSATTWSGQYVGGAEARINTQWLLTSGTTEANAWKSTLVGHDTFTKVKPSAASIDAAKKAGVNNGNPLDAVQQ
The nature of test [7]: probe aInhba binding on compound microarray – biochemical, small-molecule microarray, 635/667 nm fluorescence, primary screen (AID 1148).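 Also: score merges 667nm spot fluorescence with signal-to-noise for antibody binding to printed compounds.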 To be noted: higher = more signal.
In test [8] the target is Torsin-1A (Homo sapiens) (UniProt O14656). Briefly: TOR1A wild-type binding on microarray – cell lysate, small-molecule microarray, lysate, 635/667 nm, primary screen (AID 1149). To be noted: COS7 hTOR1A-WT lysate, 635 nm fluorescence, higher = more signal.
Sequence of Torsin-1A (Homo sapiens) (O14656 whole entry, looked up): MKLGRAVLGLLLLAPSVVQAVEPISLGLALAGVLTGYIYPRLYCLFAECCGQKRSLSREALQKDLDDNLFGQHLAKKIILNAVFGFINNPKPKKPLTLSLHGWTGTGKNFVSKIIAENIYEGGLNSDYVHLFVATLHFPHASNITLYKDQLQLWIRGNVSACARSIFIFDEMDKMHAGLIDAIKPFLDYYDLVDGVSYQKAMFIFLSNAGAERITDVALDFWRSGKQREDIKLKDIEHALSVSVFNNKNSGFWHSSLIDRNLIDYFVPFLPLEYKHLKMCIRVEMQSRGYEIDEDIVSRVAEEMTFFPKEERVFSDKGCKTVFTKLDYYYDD
Test [9] has the same target. As to the kind of experiment: torsin A mutant lysate binding on microarrays – cell lysate, small-molecule microarray, COS7 lysate, 635/667 nm fluorescence, primary screen (AID 1150).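 Also: score pools 667 nm emission and signal to noise measuring lysate protein binding.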 To be noted: COS7 hTOR1A mutant lysate, 635 nm fluorescence, higher = more signal.
Test [10] concerns Sonic hedgehog protein (Shh). Briefly: Sonic hedgehog microarray binding compounds – biochemical, small-molecule microarray, 635/667 nm fluorescence, primary screen (AID 1151).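 Also: Shh protein binding to compounds spotted on small-molecule microarray slides; score combines spot fluorescence intensity with signal-to-noise across triplicate slides.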 To be noted: 635 nm fluorescence, higher = more signal.
Test [11] is described as follows: optical density shifts of acrAB sulA E. coli – strain DRC41, OD650, 48 h, E. coli filamentation inducer project, primary screen (AID 1152).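 Also: E. coli MC1000 strain DRC41 lacking acrAB efflux pump and sulA.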 To be noted: higher = more signal, called active from +8 up or from −8 down.
The nature of test [12]: probe aLefty1 binding on compound microarray – biochemical, small-molecule microarray, 635/667 nm fluorescence, primary screen (AID 1153).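 Also: score merges spot fluorescence with signal-to-noise ratio from the scanned slide images.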 To be noted: higher = more signal.
Test [13] is described as follows: plasmodial surface anion channel blockers, osmotic lysis – cell-based, P. falciparum Indochina, OD700, 1 h, primary screen (AID 1154). To be noted: P. falciparum Indochina infected RBC osmotic lysis, higher = more signal, called active from +8 up or from −8 down.
Test [14] in a line: plasmodial surface anion channel blockers, osmotic lysis – cell-based, P. falciparum Indochina, OD700, 2 h, primary screen (AID 1155).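 Also: lysis reports solute entry through the parasite surface anion channel PSAC.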 To be noted: P. falciparum Indochina infected erythrocytes, higher = more signal, called active from +8 up or from −8 down.
The nature of test [15]: changes in parasitized red cell lysis, either direction – P. falciparum Indochina, OD700, 3 h, PSAC antagonist project, primary screen (AID 1156). To be noted: P. falciparum-infected erythrocytes, osmotic lysis, higher = more signal, called active from +8 up or from −8 down.
A short description of test [16]: plasmodial surface anion channel blockers, osmotic lysis – cell-based, P. falciparum Indochina, OD700, 18 h, primary screen (AID 1157). To be noted: P. falciparum Indochina infected erythrocytes, osmotic lysis OD700, 18 h; higher = more signal, called active from +8 up or from −8 down.
Test [17] in a line: S6 kinase pathway phospho-S6 level changes – cell-based, A549, cytoblot, luminescence, serum-stimulated, primary screen (AID 1158).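 Also: serum-stimulated A549 lung adenocarcinoma cells; signal is phosphorylated S6 detected by cytoblot immunostaining with HRP secondary.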 To be noted: 5 h, higher = more signal.
Test [18] has as its target NADPH oxidase 2 (Homo sapiens) (UniProt P04839). As to the kind of experiment: compounds shifting NOX2 Amplex Red fluorescence – cell-based, HEK293-NOX2, PMA-stimulated, NOX inhibitor project, primary screen (AID 1159). Also: test concentration not given here. To be noted: 45 min, higher = more signal, called active from +8 up or from −8 down.
Test [19] addresses NADPH oxidase 4 (Homo sapiens) (UniProt Q9NPH5). As to the kind of experiment: compounds shifting NOX4 Amplex Red fluorescence – cell-based, HEK293-NOX4, tetracycline-induced, NOX inhibitor project, primary screen (AID 1160). To be noted: HEK293-NOX4, Amplex Red H2O2 fluorescence, 45 min; higher = more signal, called active from +8 up or from −8 down.
Test [20] has as its target NADPH oxidase 5 (Homo sapiens) (UniProt Q96PH1). As to the kind of experiment: compounds shifting NOX5 Amplex Red fluorescence – cell-based, HEK293-NOX5, NOX inhibitor project, primary screen (AID 1161). To be noted: HEK293-NOX5, ionomycin, 45 min, higher = more signal.

Among the data in PubChem BioAssay are composite z-score and z-score values, retold here.

The source made the active and inactive calls. Unless noted, no rule for the calls is given here.

Sequence of NADPH oxidase 2 (Homo sapiens) (P04839 whole entry, looked up): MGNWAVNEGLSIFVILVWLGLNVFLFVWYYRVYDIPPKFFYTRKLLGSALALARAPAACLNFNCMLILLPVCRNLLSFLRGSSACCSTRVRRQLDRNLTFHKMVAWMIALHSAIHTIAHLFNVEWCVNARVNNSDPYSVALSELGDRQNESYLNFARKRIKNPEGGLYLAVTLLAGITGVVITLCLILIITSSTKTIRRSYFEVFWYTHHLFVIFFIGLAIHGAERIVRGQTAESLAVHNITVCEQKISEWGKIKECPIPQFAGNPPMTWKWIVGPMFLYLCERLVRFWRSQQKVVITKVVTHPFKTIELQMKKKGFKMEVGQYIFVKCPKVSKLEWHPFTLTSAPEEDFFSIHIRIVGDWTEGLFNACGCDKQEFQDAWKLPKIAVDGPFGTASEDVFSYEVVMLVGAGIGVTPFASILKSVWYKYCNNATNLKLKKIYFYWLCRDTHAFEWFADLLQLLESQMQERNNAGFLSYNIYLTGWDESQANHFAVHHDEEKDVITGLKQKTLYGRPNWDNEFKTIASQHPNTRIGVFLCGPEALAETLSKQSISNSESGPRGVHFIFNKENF
Sequence of NADPH oxidase 4 (Homo sapiens) (Q9NPH5 whole entry, looked up): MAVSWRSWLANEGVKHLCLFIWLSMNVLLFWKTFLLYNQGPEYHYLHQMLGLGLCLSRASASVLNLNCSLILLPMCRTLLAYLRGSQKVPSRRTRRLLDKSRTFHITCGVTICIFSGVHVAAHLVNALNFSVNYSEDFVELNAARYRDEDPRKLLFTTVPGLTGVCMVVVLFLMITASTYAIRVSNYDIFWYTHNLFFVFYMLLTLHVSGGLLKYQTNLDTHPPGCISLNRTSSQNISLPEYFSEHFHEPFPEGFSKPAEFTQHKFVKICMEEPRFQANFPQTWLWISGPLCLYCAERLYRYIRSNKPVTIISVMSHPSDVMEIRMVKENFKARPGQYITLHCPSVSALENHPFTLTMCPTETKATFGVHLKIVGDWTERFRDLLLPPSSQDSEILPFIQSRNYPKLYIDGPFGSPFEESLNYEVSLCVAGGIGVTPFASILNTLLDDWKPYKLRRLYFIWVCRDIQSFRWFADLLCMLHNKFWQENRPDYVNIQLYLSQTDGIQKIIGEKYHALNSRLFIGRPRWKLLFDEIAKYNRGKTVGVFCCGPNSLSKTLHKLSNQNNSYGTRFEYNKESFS
Sequence of NADPH oxidase 5 (Homo sapiens) (Q96PH1 whole entry, looked up): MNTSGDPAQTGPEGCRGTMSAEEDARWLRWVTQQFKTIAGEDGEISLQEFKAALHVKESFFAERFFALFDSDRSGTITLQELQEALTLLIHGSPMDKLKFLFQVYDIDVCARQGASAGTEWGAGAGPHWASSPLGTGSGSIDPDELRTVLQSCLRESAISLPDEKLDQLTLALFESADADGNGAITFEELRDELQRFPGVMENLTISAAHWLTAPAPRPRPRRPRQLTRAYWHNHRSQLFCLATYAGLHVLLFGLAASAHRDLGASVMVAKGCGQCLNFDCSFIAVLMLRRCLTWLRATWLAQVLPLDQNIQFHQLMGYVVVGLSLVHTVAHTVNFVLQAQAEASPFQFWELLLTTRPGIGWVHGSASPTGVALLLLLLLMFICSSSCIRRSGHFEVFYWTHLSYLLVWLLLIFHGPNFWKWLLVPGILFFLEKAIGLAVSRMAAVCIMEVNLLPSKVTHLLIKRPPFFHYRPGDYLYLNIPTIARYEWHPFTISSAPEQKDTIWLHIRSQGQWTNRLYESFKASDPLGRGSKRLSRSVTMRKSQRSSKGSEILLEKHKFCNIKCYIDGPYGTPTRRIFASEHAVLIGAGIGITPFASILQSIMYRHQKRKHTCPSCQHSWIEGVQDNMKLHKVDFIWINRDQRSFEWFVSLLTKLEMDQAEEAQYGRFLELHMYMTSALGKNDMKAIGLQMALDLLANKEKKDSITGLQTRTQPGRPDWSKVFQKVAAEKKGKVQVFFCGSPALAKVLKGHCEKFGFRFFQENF

For `COC(=O)Cn1c(C(=O)N(C)C)cc2c1C[C@H]1CN(C(=O)c3ccccc3)[C@@](Cc3ccccc3)(C(=O)OC)[C@@H]21`, the composite z-score in test [1] is 0.135; in [6], 0.822; in [7], 0.105; with Torsin-1A (Homo sapiens) [8] it was 0.263; with Torsin-1A (Homo sapiens) [9], 0.541; in test [10], -0.535. Also, the composite z-score in test [12] was 0.155. Also, the z-score is -0.273 (inactive) in test [2]; -0.334 (inactive) in test [3]; -0.189 (inactive) in [4]; -0.637 (inactive) in test [5]; -2.08 (inactive) in test [11]; -0.424 (inactive) in test [13]. The z-score in test [14] was -0.734 (inactive); in [15], -0.486 (inactive); in [16], -1.31 (inactive); in test [17] it was 0.17; in test [18], 0.363 (inactive); in [19], 1.59 (inactive). Further, in test [20], the z-score was -0.11.

Consider `O=C(N1CCOCC1)[C@]1(CCS(=O)(=O)c2ccccc2)N=C(c2ccc(OCCCO)cc2)O[C@@H]1c1ccccc1`, for which the composite z-score is 0.308 in test [1]; 0.947 in test [6]; 0.212 in [7]; 0.46 with Torsin-1A (Homo sapiens) [8]; 0.77 in the test with Torsin-1A (Homo sapiens) [9]; -0.19 in [10]. The same compound returned a composite z-score in [12] of 0.441. Moreover, the z-score in [2] is -2.3 (inactive); in [3], 0.863 (inactive); in [4], 1.1 (inactive); in [5], 0.711 (inactive); in test [11], 0.427 (inactive); in test [13], 27.2 (active). For the same compound, the z-score in test [14] was 20 (active); in test [15], 3.43 (inactive); in [16], 2.61 (inactive); in test [17], 0.0315; in test [18], 0.348 (inactive); in test [19] it was 1.72 (inactive). In addition, the z-score in test [20] was 1.16.

Take `CN1C2C=C(c3ccc(CO)cc3)C(C3C(=O)N(C(N)=O)C(=O)C32)C1C1CC1` (stereo not given): the composite z-score in [1] is -0.392; in [6], 0.0747; in test [7] it was -0.271; in the test with Torsin-1A (Homo sapiens) [8] it was 0.0973; in the test with Torsin-1A (Homo sapiens) [9] it was 0.0517; in [10], -0.104. The composite z-score in test [12] is -0.104. The z-score in test [2] is 0.547 (inactive); in test [3], -0.522 (inactive); in [4] it was -0.35 (inactive); in test [5], 0.527 (inactive); in [11], 0.149 (inactive); in test [13], 0.944 (inactive). Besides, the z-score in [14] was 0.411 (inactive); in test [15], -0.103 (inactive); in test [16], 0.0864 (inactive); in test [17] it was -0.0656; in test [18], -1.57 (inactive); in test [19] it was -1.29 (inactive). In addition, the z-score in [20] is -0.739.

Regarding `O=C1O[C@H](c2ccccc2)[C@H](c2ccccc2)N2[C@H]1[C@@H](C(=O)N1CCN(c3ncccn3)CC1)[C@]1(C(=O)Nc3ccc(C#CC4(O)CCCCCC4)cc31)[C@H]2c1ccc(O)cc1`, the composite z-score is 0.675 in [1]; -0.0103 in [6]; 0.096 in [7]; 0.574 with Torsin-1A (Homo sapiens) [8]; 0.0774 with Torsin-1A (Homo sapiens) [9]; 1.93 in test [10]. In [12], this compound returned a composite z-score of 0.0903. The z-score is -2.43 (inactive) in test [2]; -0.759 (inactive) in [3]; -0.258 (inactive) in test [4]; -0.296 (inactive) in [5]; 2.51 (inactive) in test [11]; 0.36 (inactive) in [13]. The z-score in test [14] was 0.88 (inactive); in test [15] it was 1.09 (inactive); in test [16], 0.566 (inactive); in [17], 1.37; in [18] it was 1.24 (inactive); in test [19], 0.663 (inactive). Further, in [20], the z-score stood at 1.22.

`O=C1c2ccccc2[C@@]2(Cc3ccccc3N(CC(F)(F)F)C2=O)[C@H](c2ccc(CO)cc2)N1Cc1ccccc1`: the composite z-score is 0.104 in [1]; 0.0298 in test [6]; -0.149 in test [7]; -0.118 in the test with Torsin-1A (Homo sapiens) [8]; -0.175 with Torsin-1A (Homo sapiens) [9]; 1.82 in test [10]. Moreover, in [12], the composite z-score is -0.0626. In addition, the z-score in test [2] was -4.1 (inactive); in test [3], -0.692 (inactive); in [4], -0.258 (inactive); in test [5], -0.616 (inactive); in [11], -0.98 (inactive); in [13], -0.0567 (inactive). The z-score in test [14] is -0.992 (inactive); in test [15], 0.11 (inactive); in test [16], -1.93 (inactive); in [17], 2.33; in test [18] it was -2.06 (inactive); in test [19], -2.39 (inactive). Further, the z-score in test [20] was -2.36.
